# Reference: PubChem BioAssay (NCI)
# This is part of a sample that, as a whole, favours compounds with a hit. Of some 83,000 tested, about 20% had one in any assay.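 Values shown are percent growth following 48 h exposure of cells in 96-well plates to a single concentration of compound; below 10 was considered active.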 Activity calls are given as the source filed them.
# Test system: SK-MEL-28 melanoma
# Test: NCI-60 one-dose screen, 48 h (100 = growth as untreated, 0 = no growth, -100 = all killed)
# Conditions: 10 µM
# Method: Growth inhibition of the SK-MEL-28 human tumor cell line is measured as a screen for anti-cancer activity. Cells are grown in 96 well plates and exposed to the test compound for 48 hours. Compounds are tested at a single concentration, which is 10^-5 M for most compounds. The reported endpoint is percent growth (GI% or GIPRCNT), where numbers from 0 - 100% represent growth inhibition, and numbers from -100% - 0 represent cell death. For example, a value of 40 represents 60% growth inhibition. A value of 0 means no net growth occurred over the course of the experiment. A value of -40 indicates 40% of cells at the beginning of the experiment died by the end of the experiment. A value of -100 means all cells are dead at the end of the experiment.
# NCI-60 Human Tumor Cell Lines Screen was performed using the standard one-dose NCI protocol, which is described in more detail at https://dtp.cancer.gov/discovery_development/nci-60/default.htm.
# Compounds with GIPRCNT values below 10 were considered active. Activity score was based on GIPRCNT using the following formula: […]
# Score is 0 for GIPRCNT values of 100 or above, 50 for GIPRCNT values of 0, and 100 for GIPRCNT values of -100.
row,Compound,growth
1,S=C1CCCC(=S)N1,106% (inactive)
2,O=C1/C(=C/c2cccc(O)c2)COc2ccc(O)cc21,102% (inactive)
3,O=C(CCN1C(=O)c2ccccc2C1=O)Nc1ccc(Cl)cc1,117% (inactive)
4,O=C(Nc1ccc(-c2nc3cc4ccccc4cc3[nH]2)cc1)c1cccc(Br)c1,41.8% (inactive)
5,Brc1ccc(Oc2ccc(Nc3ncnc4onc(-c5ccccc5)c34)cc2)cc1,97.2% (inactive)
6,CCN1C(=O)N(CC)C2C1NN=c1s/c(=C3\C(=O)N(CC(C)(C)C)c4ccccc43)c(=O)n12 (stereo not given),64% (inactive)
7,CCCCC1CCc2cccc3c(SCC(=O)N(C)c4ccc(Cl)cc4)cc[n+]1c23 (stereo not given),105% (inactive)
8,Cc1ccc2c(n1)C(=O)C(Oc1ccc(Br)cc1)=CC2=O,116% (inactive)
9,Nc1ccccc1-c1ccc(-c2ccc(Cl)cc2)c2c1[nH]c1ccccc12,97.1% (inactive)
10,O=c1oc2ccc(F)cc2c(=O)n1-c1ccc(Cl)cc1F,14.7% (inactive)
11,Cn1cc(-c2ccc3ncc(-c4ccc(CC(=O)Nc5cc(C(C)(C)C)no5)cc4)nc3c2)cn1,53.2% (inactive)
12,OC(c1ccccc1)c1nnc(SCc2ccccc2)n1Cc1ccccc1 (stereo not given),100% (inactive)
13,O=C(Nc1ncc(Cc2cccc(C(F)(F)F)c2)s1)C1COc2ccccc2O1 (stereo not given),87.5% (inactive)
14,COc1ccc(Cn2cc(Cn3c(=O)c(-c4nc5ccccc5[nH]4)cc4ccccc43)nn2)c(OC)c1OC,50.1% (inactive)
15,O=C(NC(=S)Nc1cccc(NC(=S)NC(=O)c2ccccc2)c1)c1ccccc1,55.3% (inactive)
16,CCOC(=O)c1cc2c(n1Cc1ccccc1OC)-c1oncc1CCC2,44.8% (inactive)
17,O=C(NC1CCCCC1)C(c1cccs1)N(CCc1ccccc1)C(=O)c1ccco1 (stereo not given),105% (inactive)
18,O=C(Nc1nc2c(s1)CCc1c-2c(Br)n(Cc2ccccc2)c1Br)c1ccccc1,66% (inactive)
19,COc1c(B(O)O)cccc1-c1nc2ccc3n[nH]c(F)c3c2c2c1CCCC2,116% (inactive)
20,O=C1/C=C/[C@@H](O)[C@@H]2C[C@@H](O)C[C@H]2/C=C/CCCCO1,-8.98% (active)

row,Compound,growth
1,O=c1c2cc(F)ccc2sc2c(NCCCNCCO)nc3ccc(Cl)cc3c12,99.9% (inactive)
2,COc1cc(NC(=O)CCSc2nc3ccccc3c(=O)n2Cc2ccccc2)cc(OC)c1OC,102% (inactive)
3,COc1cc(C(=O)NN=C2c3ccccc3-c3ccccc32)cc(OC)c1OC,46.6% (inactive)
4,CC(C)c1ccc(S(=O)(=O)NC(=O)NC2CCCC2)cc1,103% (inactive)
5,COc1ccc(Br)c(/C=C2\SC(=Nc3ccc(O)cc3)NC2=O)c1,101% (inactive)
6,COc1cccc2c(=O)c3c(sc12)c(NCCCNCCO)nc1ccccc13,81.9% (inactive)
7,COc1ccc(-c2nsc3c2NC(=O)CC3c2cccc(OC)c2)cc1 (stereo not given),45.3% (inactive)
8,CC(C)CCOc1ccc(-c2n[nH]c(C(F)(F)F)c2-c2cncc(C#N)c2)c(O)c1,33.7% (inactive)
9,O=C(Nc1ccc(N2CCNCC2)cc1)c1[nH]ncc1Nc1cc(C2CC2)ncn1,79.5% (inactive)
10,Nc1nc(-c2cnccn2)nn1-c1nc2ccccc2s1,104% (inactive)
11,Cn1c(C(=O)c2cccc3ccccc23)nc2ccccc21,40.8% (inactive)
12,CCCCCCn1c(=N)n(CC(O)COc2cccc(C)c2)c2ccccc21 (stereo not given),-92.3% (active)
13,COc1cccc(-c2nn(C)c3sc(C(=O)NCCN4CCN(c5ccccc5F)CC4)cc23)c1,-75.2% (active)
14,Cc1ccc(Nc2nc(N)c3ccccc3n2)cc1Cl,102% (inactive)
15,CCN1C(=O)N(CC)C2C1NN=c1s/c(=C3\C(=O)N(C(C)C)c4ccccc43)c(=O)n12 (stereo not given),57.4% (inactive)
16,O=C(O)CCC(=O)c1ccc(C2CCCCCC2)cc1,113% (inactive)
17,COc1cc2nc(NC3CCC3)nc(NC3CCN(C(C)C)CC3)c2cc1OC,38.1% (inactive)
18,C=CCN1C(=O)/C(=c2\sc3n(c2=O)NC2C(N=3)N(CC)C(=O)N2CC)c2ccccc21 (stereo not given),59.9% (inactive)
19,O=C(Nc1ccccc1O)c1ccc(Oc2cccc(C(=O)Nc3ccccc3O)c2)cc1,32.6% (inactive)
20,CCCCC(O)(c1ccc(Cl)cc1)C(CN1CCOCC1)c1ccc(Cl)cc1 (stereo not given),54.1% (inactive)
